Screens deposited in PubChem by National Center for Advancing Translational Sciences (NCATS).
HT1080 IDH1KD tx = qHTS for induction of synthetic lethality in tumor cells producing 2HG: qHTS for the HT-1080-IDH1KD cell line. AID 686971, 2013. Potency, µM (top dose mostly 46.1 µM), without a hit: top-dose activity, negative = toxicity, most hits filed as cytotoxic. HT-1080 IDH1 knockdown viability, ATP luminescence, 48 h. hit rate 2% among 360,000;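 note: potency is the fitted concentration of half-maximal effect; 0% = DMSO wells and -100% = cell-free medium wells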
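Assay cells: HT-1080 with IDH1 knockdown, 750 per well, RPMI/5% FBS. Exposure: 48 h at 37 °C following 2 h pre-incubation. Read: CellTiter-Glo luminescence; fitted concentration-response, curve class assigned.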
DT40 TDP1 CPT = qHTS for Inhibitors of human tyrosyl-DNA phosphodiesterase 1 (TDP1): qHTS in cells in presence of CPT. hit rate 12% among 420,000. chicken DT40 Tdp1-/-;hTDP1 cells + 20 nM CPT, ATP luminescence, 48 h. Potency, µM (top dose mostly 46.2 µM), inactives show at the highest dose activity change, negative = growth inhibition, most hits filed as inhibitors; note: potency is the fitted concentration of half-maximal effect; nearly all actives have a fitted effect of over 55% in size
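Cell growth measured by CellTiter-Glo luminescence after a minimum 48 h, 37 C compound exposure with 20 nM CPT in Tdp1-knockout DT40 cells stably expressing hTDP1, seeded 400/well; qHTS titration format.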
HT1080NT lethal = qHTS for induction of synthetic lethality in tumor cells producing 2HG: qHTS for the HT-1080-NT fibrosarcoma cell line; Potency, µM (highest dose often 46.1 µM), for inactives: top-dose activity, negative = less viability, hits mostly cytotoxic; HT-1080-NT fibrosarcoma viability, CellTiter-Glo ATP luminescence, 48 h; hit rate 1.6% among 360,000;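 note: NT is the 2HG producing partner of a matched IDH1 knockdown line; potency is the fitted concentration of half-maximal effect; 0% = DMSO-treated cells and -100% = media-only wells without cells; nearly all actives have a fitted effect of over 55% in size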
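A 48-hour cytotoxicity screen used HT-1080-NT cells plated 2 hours before compound delivery. ATP-based CellTiter-Glo luminescence measured viability, normalized to DMSO and no-cell controls.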
DT40 TDP1 no CPT = qHTS for Inhibitors of human tyrosyl-DNA phosphodiesterase 1 (TDP1): qHTS in cells in absence of CPT; Potency, µM (highest dose often 46.2 µM), without a hit: at the top dose activity change, negative = growth inhibition, usual class: inhibitors; hit rate 15% among 420,000; DT40 Tdp1-/- hTDP1 cells, no CPT, ATP luminescence, 48 h; note: potency is the fitted concentration of half-maximal effect; nearly all actives have a fitted effect of over 55% in size
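A cellular qHTS used chicken DT40 cells lacking endogenous Tdp1 but carrying stably transfected human TDP1. Compounds were applied without camptothecin, and cell growth kinetics were judged by ATP-dependent luminescence after ≥48 hr.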
IL-1B inflam inh = qHTS for Inhibitors of Inflammasome Signaling: IL-1-beta AlphaLISA Primary Screen; activity change, % at 57.5 µM; hit rate 4.7% among 360,000; THP-1 LPS/ATP IL-1B secretion, AlphaLISA, 16 h; stronger effect = lower value; in the data active = activity change below about -50%; inconclusive = mostly about -30% to -49%
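Secreted IL-1B measured by AlphaLISA bead assay after 16 h compound exposure of THP-1 cells; compounds (final up to 57.5 uM) added 1 h before LPS (250 ng/mL) and ATP (1.25 mM) stimulation; lower signal means less secretion.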
Numbers without * were called inactive; ? = inconclusive; . = not tested or not shown; + = active, no number; [ ] = dose if it differs, or a comment. Shown are actives, neighbours in structure and some others; about 19% of the full set was active somewhere. Unless noted, calls come from the whole dose curve; as a rule, active = well fitted curve in the direction sought with a large enough effect; inconclusive = small, poorly fitted or top-dose-only effect, or another doubt; inactive = no such curve, though single readings can be large; an effect the other way counts as inactive or inconclusive. Unless noted, % is set by controls: 0 for no effect and ±100 for the full control effect.

SMILES	HT1080 IDH1KD tx	DT40 TDP1 CPT	HT1080NT lethal	DT40 TDP1 no CPT	IL-1B inflam inh
COC(=O)c1ccc(C23CC4(C2)[C@H](CN(Cc2ccc(C(F)(F)F)cc2)[C@@H]4c2ccccc2)C3c2ccc(Cl)nc2)cc1 (stereo partly specified)	-7%	9.2µM*	-7%	10µM*	0
CN(C)CC[n+]1ccc(C(=O)c2ccccc2)cc1	-20%	4.1µM*	-1%	2.6µM*	7
Cc1ccccc1C(=O)Nc1nc2c(s1)CC(C(C)(C)C)CC2 (stereo unspecified)	.	16µM*	.	12µM*	.
COC(=O)c1ccc2c(c1)c(-c1ccccc1)c(-c1ccccc1)n2C	5%	-28%	3%	-28%	-6
CN(C)c1nc(N)nc(CSc2nc3cc(Cl)ccc3o2)n1	23%	-19%	6%	2%	50
COc1ccc(-n2nc(C(=O)NCC(=O)NCCc3ccc(OC)c(OC)c3)c3ccccc3c2=O)cc1	15%	?	-1%	?	0
CCCCCCCNC(=O)C1(CC2CC(c3ccc(Cl)cc3)=NO2)CCN(C(=O)CCCCCBr)CC1 (stereo unspecified)	-16%	16µM*	-12%	18µM*	?
CCCCc1n(CC(=O)c2ccc(Cl)cc2)c2ccccc2[n+]1C	?	6.5µM*	-23%	6.5µM*	-68*
CCOC(=O)c1c(C)[nH]c(C(=O)OCC(=O)Nc2cc(C)ccc2OC)c1C	0%	2.6µM*	-2%	4.1µM*	40
CCC(CO)Oc1cc(NC(=O)c2ccc(C)cc2)c2ncn(C(C)C)c2c1 (stereo unspecified)	8%	23µM*	7%	?	?
O=C(COc1coc(CN2CCCc3ccccc32)cc1=O)Nc1ccc([N+](=O)[O-])cc1	-4%	-9%	-7%	?	41
CCCCC1=CC2=C(c3ccco3)C(=O)C(C)(OC(=O)c3ccc(OC)cc3)C(=O)C2=CN1Cc1ccccc1 (stereo unspecified)	6%	5.2µM*	6%	4.6µM*	3
CC(C)c1ccc(OCc2nc(-c3ccccn3)no2)c(Br)c1	-18%	-15%	-2%	-27%	-54*
Cc1ccc(Cl)cc1N1CCN(C(=O)c2ccc3c(c2)N(Cc2ccccc2F)C(=O)c2ccccc2S3(=O)=O)CC1	.	-18%	.	?	.
O=C(c1sc2cccc(F)c2c1Cl)N1CCN(c2ncccn2)CC1	3%	-8%	1%	?	6
CCOC(=O)c1c(NC(=O)CSc2nnnn2-c2ccccc2OCC)sc2c1CC(C)(C)NC2(C)C	?	?	?	15µM*	-78*
CCOc1cccc(-c2nnc3sc(-c4cccs4)nn23)c1	8%	15µM*	-3%	13µM*	-13
COc1cccc(-c2ccc(CN3C(C)C(=O)N(Cc4cn(Cc5ccco5)nn4)CCS3(=O)=O)cc2)c1OC (stereo unspecified)	-24%	?	1%	?	-14
Cc1nc2ccc(N=NC3=C(O)CC(C)(C)CC3=O)cc2s1	9%	-7%	-2%	?	52
Cc1cccc2nc3ccccc3cc12	1%	14%	-2%	-17%	-25
COc1ccc(S(=O)(=O)N2CCCCCC2)cc1C(=O)N(C)Cc1ccc(Cl)cc1Cl	?	?	?	?	-56*
COc1ccc(CNCCCSc2nnnn2C)c(OC)c1	.	-4%	.	-23%	.
CCCS(=O)(=O)NCCc1sc2nc(-c3ccc(Cl)cc3)nn2c1C	.	5.2µM*	.	8.2µM*	.
CCn1cc(CNC(=O)c2c(-c3c(Cl)cccc3Cl)noc2C)c(C)n1	-2%	-17%	-2%	-21%	16
O=C(C1COc2ccccc2O1)N1CCN(c2ccc([N+](=O)[O-])cc2)CC1 (stereo unspecified)	-13%	?	-1%	21µM*	-84*
SMILES	HT1080 IDH1KD tx	DT40 TDP1 CPT	HT1080NT lethal	DT40 TDP1 no CPT	IL-1B inflam inh
CCOC(=O)N(C)c1c(CC)nc2c(OCc3cccc(Cl)c3)cccn12	-27%	?	-22%	?	-7
Cc1cc(C)cc(NC(=O)C2CCN(S(=O)(=O)c3c(C)noc3/C=C/c3ccco3)CC2)c1	.	23µM*	.	15µM*	.
COc1cc(/C=N\Nc2nc3ccccc3[nH]2)cc(OC)c1OC	-20%	21µM*	-24%	12µM*	0
CCCNC(=O)C(=O)NCC(c1ccc2c(c1)OCO2)N1CCN(c2ccc(F)cc2)CC1 (stereo unspecified)	9%	?	14%	?	16
O=C(O)c1cccc(NS(=O)(=O)c2ccc(-c3ccc(S(=O)(=O)Nc4cccc(C(=O)O)c4)cc3)cc2)c1	-2%	2%	-6%	-8%	3
COC(=O)N[C@@H]1C[C@H]2[C@@H]3CC[C@H]4C[C@@H](OC)CC[C@]4(C)[C@H]3CC[C@]12C	-3%	?	-7%	?	51
Cc1ccc(C(=O)COC(=O)COc2ccccc2[N+](=O)[O-])s1	11%	-6%	18%	-7%	11
Cc1ccc(C(=O)NCC(c2ccc3c(c2)OCO3)N2CCN(c3ccc(F)cc3)CC2)cc1 (stereo unspecified)	.	2.9µM*	.	1.5µM*	.
CC(C)c1ccc2c(c1)C1(NN=C(c3ccccc3)S1)C(=O)N2 (stereo unspecified)	?	3.7µM*	26µM*	6.5µM*	-13
CNc1nc(-c2ccc3c(c2)CCN3C(=O)c2ccccc2C)cs1	-6%	?	-19%	16µM*	-10
COc1ccc(/C=C2\SC(=O)N(CC(=O)Nc3cccc(C)c3)C2=O)cc1O	?	14%	?	?	?
CC[C@]12CCCN3CCc4c(n(c5ccccc45)C(=O)C1)[C@@H]32	14%	6%	?	6.5µM*	16
COc1cccc(-c2nn(-c3ccccc3)cc2CN(C)Cc2ccon2)c1	-1%	-30%	0%	11µM*	-15
COC(=O)[C@]1(C)N[C@H](CN(C)S(=O)(=O)c2ccc(-c3ccccc3)cc2)[C@@H]2C(=O)N(C)C(=O)[C@@H]21	3%	-19%	2%	-8%	-4
COc1cc(/C=N/Nc2nc(Nc3ccccc3)nc(N3CCOCC3)n2)ccc1OC(=O)c1ccco1	-19%	7.3µM*	-24%	4.1µM*	?
